Screening data (PubChem)
A selection follows.
aSyn 5UTR act = Activators via SNCA 5'UTR binding, MLPCN | alpha-synuclein 5'UTR reporter, activators screen | actives 7.1% (n = 300,000) | activity score, % (tested at 7.5 µM), hits read low | AID 1814, 2009; in the data active = activity score below about -60%
An asterisk follows results filed as active.

SMILES	aSyn 5UTR act
CCCC(=O)Nc1ccc2nn(-c3ccc(OC)cc3)nc2c1	-121*
Cc1cc(C(=O)Nc2sc3c(c2C#N)CCCC3)no1	-81*
Cc1ccsc1C1Nc2ccccc2-c2nc3ccccc3n21 (stereo unspecified)	-169*
CCC(C)Nc1nc(N)c([N+](=O)[O-])c(Nc2ccccc2OC)n1 (stereo unspecified)	60
OC1CCCCC1Sc1nc2ccccc2s1 (stereo unspecified)	-88*
COCCCNc1oc(-c2ccccc2F)nc1C#N	-84*
COc1cccc(NC(=O)C(=O)NCCC2CCCCN2S(=O)(=O)c2ccccc2)c1 (stereo unspecified)	-158*
COc1ccc(NC(=S)Nc2ccc(N)c([N+](=O)[O-])c2)cc1	-145*
CC(C)=C1C2C=CC1C1C(=O)N(c3ccc4c(c3)OCO4)C(=O)C21 (stereo unspecified)	-86*
Cc1ccc2nc3ccc(N4CCCC4)nn3c(=O)c2c1	-163*
Cc1cc2n(n1)SC(Nc1cccc3ccccc13)N2 (stereo unspecified)	-94*
Cc1ccc(-c2nc(NCc3ccco3)n(S(C)(=O)=O)n2)cc1	-72*
Nc1ccc(-c2nc3ccc(N)cc3[nH]2)cc1	-62*
O=C1NCCN/C1=C\C(=O)c1ccc(Br)cc1	-120*
COc1ccc2c(c1)c(/C=N/Nc1nc3ccccc3[nH]1)c(C)n2C	-115*
CCc1ccc2oc(C(=O)Nc3nonc3C)c(C)c2c1	-138*
CC(/C=C/c1ccccc1F)=N\NC(=O)C(C)C	-78*
CC(=O)c1ccc(NC(=O)c2noc3c2CCC3)cc1	71
c1ccc2[nH]c(-c3ccc4c(c3)OCO4)nc2c1	79
CCC(C)Nc1nc(N)c([N+](=O)[O-])c(Nc2cc(OC)ccc2OC)n1 (stereo unspecified)	97
Cc1ccc(NC(=O)c2ccc3c(c2)OCCO3)cc1C	74
O=C(CSc1ccccn1)Nc1ccc2c(c1)oc1ccccc12	-122*
O=C(CSc1nnc(-c2ccccn2)o1)Nc1ccccc1	-71*
COc1cccc(-c2cc3nc(-c4ccccc4)cc(=O)n3[nH]2)c1	-167*
CCc1ccc(NCc2nc3ccccc3c(=O)[nH]2)cc1	-138*
SMILES	aSyn 5UTR act
Cc1cccc(NC(=O)c2cccc(NC(=O)Cc3cccs3)c2)c1	-88*
COc1cccc(-c2nnc(SCc3cccnc3)o2)c1	-164*
CC1(C)CC(=O)c2sc(NC(=O)C3COc4ccccc4O3)nc2C1 (stereo unspecified)	-101*
Clc1c(-c2ccccc2)nnn1-c1ccccc1	-65*
Cc1ccc2nc(N3C(=O)C(O)=C(C(=O)c4cc5ccccc5o4)C3c3cccs3)sc2c1 (stereo unspecified)	-85*
C(=N\Nc1nc2ccccc2[nH]1)/c1ccccn1	112
CCOC(=O)CSc1nc2ccccc2c(=O)n1NC(=O)c1ccccc1	-66*
O=C(CCSc1ccccn1)Nc1ccc(Br)cc1	-153*
Cc1ccc(CNc2nc(C)cs2)cc1	-112*
COc1ncccc1-c1nnn(-c2ccccc2)n1	-156*
CN(C)c1ccc(N=Nc2ccccc2C(=O)OCC(=O)N(C)C2CCCCC2)cc1	-135*
Cc1ccc2c(CN3CCC(C)CC3)cc(=O)oc2c1	-150*
Cc1c(C(=O)OC2CCC(C)CC2)[nH]c2c1C(=O)CCC2 (stereo unspecified)	-79*
O=C1N=C(N2CCOCC2)S/C1=C1\C(=O)N(Cc2ccccc2)c2ccccc21	-193*
COc1cccc(-c2nc(=S)c3c(o2)CCCC3)c1	-118*
Brc1ccc(-c2nnc(-c3ccccc3)c(N3CCSCC3)n2)cc1	-85*
O=C(O)c1ccc(N/N=C2/CCCc3ccccc32)cc1	-82*
Cc1occc1C(=O)N/N=C/c1cccs1	-82*
Cc1cccc(C(=O)Nc2nnc(-c3ccc(C(C)(C)C)cc3)s2)c1	-102*
Cc1ccccc1S(=O)(=O)Cc1ccc(C(=O)N2CCN(c3cccc(C)c3C)CC2)o1	101
COc1ccc(-c2cc(O)cc(O)c2)cc1	-143*
Clc1cc(NCc2cccs2)ccc1N1CCOCC1	-105*
c1ccc(CSc2ccc(-c3cccnc3)nn2)nc1	-78*
O=C(NCc1cccnc1)c1cc(-c2cccs2)on1	-92*
Cc1ccc2nc(/C=C/c3cccc(F)c3)ccc2c1	-172*
SMILES	aSyn 5UTR act
C=C1C(=O)O[C@@H]2[C@H]1[C@@H](OC(=O)/C(C)=C/C)C/C(C)=C\C(=O)/C=C(\C)[C@@H]2O	-311*
Cn1cc(C(=O)N2CCc3ccccc32)cn1	-63*
COc1ccc(-c2oc3cc(OC)c(O)c(OC)c3c(=O)c2OC)cc1O	65
Cc1cccc(-n2ncc3c(Nc4ccc(F)cc4)ncnc32)c1	-108*
CCCCC[C@H](O)/C=C/[C@@H]1[C@@H](C/C=C\CCCC(=O)OC)[C@@H](O)C[C@H]1O	44
Nc1ccccc1C(=O)/C=C/c1ccc2c(c1)OCO2	-340*
CC(C)c1ccc(/C=N/NC(=O)C2CCCC2)cc1	-171*
O=C(c1cc(-c2ccc(O)cc2)on1)N1CCCCCC1	-94*
CCCN(CCC)CCCNC(=O)c1cc2c(=O)n(CC)c3ccccc3c2s1	-300*
CCOC(=O)C1=C(CSc2nc(-c3ccccc3)ccc2C#N)OC(N)=C(C#N)C1c1ccccc1 (stereo unspecified)	-103*
Nc1nonc1-n1nnc(C(=O)N/N=C/c2cc(Br)ccc2O)c1CNc1ccccc1	70
Cc1cccc(NC(=O)c2cc(-c3cc(C)cc(C)c3O)n[nH]2)c1	-67*
Cc1cc(NCCCn2ccnc2)n2nc(C)c(-c3ccc(Cl)cc3)c2n1	54
COc1ccc2cc(C(=O)NCc3ccccc3)[nH]c2c1	-66*
C/C(=N\NC(=O)c1ccncc1)c1cccc(NC(=O)c2ccc(C(C)(C)C)cc2)c1	-123*
O=[N+]([O-])c1cccc(/C=N/N2CCN(c3ccccn3)CC2)c1	-99*
COc1ccc(-c2cn3cc(Br)cnc3n2)cc1	-123*
COC(=O)/C(=C/c1ccc2c(c1)c1ccccc1n2C)NC(=O)c1ccccc1	-68*
O=C(Nc1ccc(Cl)c(Cl)c1)Nc1ccccc1O	-105*
CCCc1nnc(NC(=O)Nc2ccccc2OC)s1	-92*
O=C(CN1C(=O)c2ccccc2S1(=O)=O)c1ccc(OC(F)F)cc1	86
COc1ccc(/C=C2\SC(=S)N(CCCC(=O)Nc3ccc(O)cc3)C2=O)cc1	78
Cc1ccc2oc(-c3ccc(NC(=O)CC(C)C)cc3)nc2c1	-77*
COC(=O)c1sc(NC(=S)NC(=O)c2ccccc2F)nc1C	-152*
Oc1ccc(-c2csc(Nc3ccccn3)n2)cc1O	-139*
SMILES	aSyn 5UTR act
Cc1ccccc1-c1noc(-c2cccs2)n1	-251*
COc1ccc(-c2cc3ccc(OCC(C)=O)cc3oc2=O)cc1OC	-125*
CN(c1ccccc1)c1nc(N)c([N+](=O)[O-])c(N2CCCC2)n1	-97*
Cn1c(S(=O)(=O)Cc2ccc(Cl)cc2)nc2ccccc21	-65*
Cc1ccc2[nH]c(C(=O)Nc3ccc(F)cc3)cc2c1	-142*
N/C(=N\OC(=O)c1csnn1)c1ccc(C(F)(F)F)cc1	-67*
CCN=c1scc(-c2ccc(F)cc2)n1/N=C/c1ccccn1	-73*
COCCSc1nnc(NC(=O)C2CCCCC2)s1	-63*
Cc1ccc2nc(C3CCCCC3)[nH]c2c1	-93*
Cc1ccc(NC(=O)C2C3C=CC4(CN(Cc5cccnc5)C(=O)C24)O3)cc1 (stereo unspecified)	-80*
